A short description of assay [1]: qHTS for Inhibitors of the Functional Ribonucleoprotein Complex (vRNP) of Lassa (LASV) Arenavirus: LASV Primary Screen - GLuc reporter signal (AID 1347082; calls by dose curve; tested in HEK293 reporter line; further: series mostly up to about 57 µM; nearly all actives have a fitted effect of over 60% in size). (Quantitative high-throughput screening tests each substance at several concentrations.)
Assay [2] can be described thus: qHTS for Inhibitors of the Functional Ribonucleoprotein Complex (vRNP) of Lassa (LASV) Arenavirus: Viability assay - alamar blue signal for LASV Primary Screen (AID 1347083; calls by dose curve; tested in HEK293 reporter line; further: nearly all actives have a fitted effect of over 80% in size; further: potency means the concentration at half of the fitted maximal effect).
Assay [3] is described as follows: qHTS for Inhibitors of the Functional Ribonucleoprotein Complex (vRNP) of Lymphocytic Choriomeningitis Arenaviruses (LCMV): Viability assay - alamar blue signal for LCMV Primary Screen (AID 1347085; calls by dose curve; tested in HEK293 reporter line; further: series mostly up to about 57 µM; nearly all actives have a fitted effect of over 80% in size).
Assay [4] concerns the target Nucleoprotein (Lymphocytic choriomeningitis virus (strain Armstrong)) (UniProt P09992). Description: qHTS for Inhibitors of the Functional Ribonucleoprotein Complex (vRNP) of Lymphocytic Choriomeningitis Arenaviruses (LCMV): LCMV Primary Screen - GLuc reporter signal (AID 1347086). Further: series mostly up to about 57 µM; nearly all actives have a fitted effect of over 70% in size.

Molecules are shown by their SMILES. Results filed as inconclusive are left out. Activity calls are given as the source filed them. Unless noted, the call rests on the fitted dose curve.

Sequence of Nucleoprotein (Lymphocytic choriomeningitis virus (strain Armstrong)) (P09992 whole entry, looked up): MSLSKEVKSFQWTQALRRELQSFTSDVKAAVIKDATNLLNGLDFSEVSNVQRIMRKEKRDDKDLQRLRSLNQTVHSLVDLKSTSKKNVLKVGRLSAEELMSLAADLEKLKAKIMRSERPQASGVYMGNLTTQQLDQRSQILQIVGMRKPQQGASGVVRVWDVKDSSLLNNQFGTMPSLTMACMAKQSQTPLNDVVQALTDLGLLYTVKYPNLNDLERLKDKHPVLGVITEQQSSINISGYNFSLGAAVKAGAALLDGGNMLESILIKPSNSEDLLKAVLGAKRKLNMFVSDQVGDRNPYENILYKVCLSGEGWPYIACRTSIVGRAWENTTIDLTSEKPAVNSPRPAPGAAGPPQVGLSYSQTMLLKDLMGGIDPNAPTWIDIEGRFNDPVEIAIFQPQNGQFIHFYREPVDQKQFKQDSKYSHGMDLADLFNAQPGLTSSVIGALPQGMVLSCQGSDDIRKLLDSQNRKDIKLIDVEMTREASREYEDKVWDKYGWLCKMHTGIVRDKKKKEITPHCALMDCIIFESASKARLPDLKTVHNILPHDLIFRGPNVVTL

With `Cc1ccc(O)c([C@H](CCN(C(C)C)C(C)C)c2ccccc2)c1`, the Potency result in assay [1], in assay [2], in assay [3] and in assay [4] was “inactive” throughout.

For the compound `C=C[C@H]1CN2CC[C@H]1C[C@@H]2[C@@H](O)c1ccnc2ccc(OC)cc12`, the Potency result in assay [1], in assay [2], in assay [3] and in assay [4] was “inactive” each time.

As to `COc1cc(NC(C)CCCN)c2ncccc2c1` (centres undefined), the Potency result in assay [1], in assay [2], in assay [3] and in assay [4] was “inactive” in each case.

For the compound `O[C@@H](CNC[C@H](O)[C@H]1CCc2cc(F)ccc2O1)[C@@H]1CCc2cc(F)ccc2O1`, the Potency result in assay [1], in assay [2], in assay [3] and in assay [4] was “inactive” throughout.

`CCOC(=O)[C@H](CCc1ccccc1)N[C@@H](C)C(=O)N1Cc2cc(OC)c(OC)cc2C[C@H]1C(=O)O`: the Potency entry in assay [1], in assay [2], in assay [3] and in assay [4] was “inactive” in each case.

As for `CN(C/C=C/C#CC(C)(C)C)Cc1cccc2ccccc12`, the Potency entry in assay [1], in assay [2], in assay [3] and in assay [4] was “inactive” each time.

For the compound `NC(=O)N1c2ccccc2CC(=O)c2ccccc21`, the Potency entry in assay [1], in assay [2], in assay [3] and in assay [4] was “inactive” throughout.

For the compound `Cc1cnc(C(=O)NCCc2ccc(S(=O)(=O)NC(=O)NC3CCCCC3)cc2)cn1`, the Potency result in assay [1], in assay [2], in assay [3] and in assay [4] was “inactive” throughout.

Take `O=C(NCCN1CCOCC1)c1ccc(Cl)cc1`: the Potency result in assay [1], in assay [2], in assay [3] and in assay [4] was “inactive” each time.

`O=C(O)C1(C(=O)O)CCC1.[NH2-].[NH2-].[Pt+2]`: the Potency result in assay [1], in assay [2], in assay [3] and in assay [4] was “inactive” in each case.

As to `CCC1(c2ccccc2)C(=O)NCNC1=O`, the Potency result in assay [1], in assay [2], in assay [3] and in assay [4] was “inactive” throughout.

With `CCC1C(=O)OCC1Cc1cncn1C` (centres undefined), the Potency entry in assay [1], in assay [2], in assay [3] and in assay [4] was “inactive” each time.

Consider `Cc1ccc2c(n1)Oc1ccc(C(C)C(=O)OCC(=O)N(C)C)cc1C2` (centres undefined), for which the Potency entry in assay [1], in assay [2], in assay [3] and in assay [4] was “inactive” in each case.

With `Nc1ccc(O)c(C(=O)O)c1`, the Potency entry in assay [1], in assay [2], in assay [3] and in assay [4] was “inactive” each time.

On to `Nc1cc(-c2ccncc2)c[nH]c1=O`, for which the Potency entry in assay [1], in assay [2], in assay [3] and in assay [4] was “inactive” in each case.

As to `CC(C)c1c(C(=O)Nc2ccccc2)c(-c2ccccc2)c(-c2ccc(F)cc2)n1CC[C@@H](O)C[C@@H](O)CC(=O)O`, the Potency entry in assay [1], in assay [2] and in assay [4] was “inactive” in each case.

As to `C#Cc1cccc(Nc2ncnc3cc(OCCOC)c(OCCOC)cc23)c1`, the Potency result in assay [1] and in assay [4] was “inactive” each time. The Potency in assay [2] was 7.69 µM (active).

On to `CN1CCC[C@@H]1CCO[C@](C)(c1ccccc1)c1ccc(Cl)cc1`, for which the Potency entry in assay [1] and in assay [3] was “inactive” throughout.

Consider `Cc1nc(-c2ccc(OCC(C)C)c(C#N)c2)sc1C(=O)O`, for which the Potency result in assay [1], in assay [2], in assay [3] and in assay [4] was “inactive” each time.

Consider `Cc1cc2c(s1)Nc1ccccc1N=C2N1CCN(C)CC1`, for which the Potency entry in assay [1], in assay [2], in assay [3] and in assay [4] was “inactive” throughout.

For `CN(CCOc1ccc(CC2SC(=O)NC2=O)cc1)c1ccccn1` (centres undefined), the Potency entry in assay [1], in assay [2], in assay [3] and in assay [4] was “inactive” throughout.

As to `COc1cc2nc(N3CCN(C(=O)C4COc5ccccc5O4)CC3)nc(N)c2cc1OC` (centres undefined), the Potency entry in assay [1], in assay [2], in assay [3] and in assay [4] was “inactive” in each case.

Consider `COC1=CC(=O)C[C@@H](C)[C@]12Oc1c(Cl)c(OC)cc(OC)c1C2=O`, for which the Potency entry in assay [1] and in assay [3] was “inactive” each time.

As for `CCOC(=O)N1CCC(=C2c3ccc(Cl)cc3CCc3cccnc32)CC1`, the Potency result in assay [1], in assay [2], in assay [3] and in assay [4] was “inactive” throughout.

Turning to `Nc1ncn([C@@H]2O[C@H](CO)[C@@H](O)[C@H]2O)c(=O)n1`, the Potency result in assay [1] and in assay [3] was “inactive” throughout.

`C=C(CC)C(=O)c1ccc(OCC(=O)O)c(Cl)c1Cl`: the Potency entry in assay [1], in assay [2], in assay [3] and in assay [4] was “inactive” each time.

In the case of `Cn1cnc([N+](=O)[O-])c1Sc1ncnc2nc[nH]c12`, the Potency result in assay [1] and in assay [4] was “inactive” throughout. Moreover, the Potency in assay [2] is 50.1 µM (active).

As for `O=C(c1ccc(OCCN2CCCCC2)cc1)c1c(-c2ccc(O)cc2)sc2cc(O)ccc12`, the Potency entry in assay [1] and in assay [3] was “inactive” in each case.

With `Cc1cn([C@H]2C[C@H](N=[N+]=[N-])[C@@H](CO)O2)c(=O)[nH]c1=O`, the Potency entry in assay [1], in assay [2], in assay [3] and in assay [4] was “inactive” each time.

On to `COc1ccc(-c2cc(=S)ss2)cc1`, for which the Potency entry in assay [1], in assay [2], in assay [3] and in assay [4] was “inactive” each time.

These data come from PubChem BioAssay (NCATS).
